Results with a measured potency or affinity are listed apart.
system: Klebsiella pneumoniae; settings: Concentration 32 ug.mL-1;; ASSAY_TEST Inhibition of Bacterial Growth; detection method Absorption (OD600); MEDIA CAMHB; plate type 384well; NBS; CORNING #3640; time 18 hr

Structure (SMILES)	Inhibition [%]
COc1cccc(NC(=O)Cn2nc3ccc(-c4ccc(C)c(C)c4)nn3c2=O)c1	-6.86
O=c1n(Cc2ccc3c(c2)OCO3)nc2c(S(=O)(=O)N3CCCCC3)cccn12	10.73
COc1ccc(NC(=O)Cn2nc3c(SCc4ccc(Cl)cc4)nccn3c2=O)cc1OC	3.8
O=c1c2sccc2n2c(=S)[nH]nc2n1CC1CCCO1 (stereo not given)	6.97
COc1ccc(NC(=O)Cn2nc3ccc(-c4ccccc4)nn3c2=O)cc1	5.42
Cc1ccc(Cn2nc3c(=O)n(-c4ccc(C)c(C)c4)ccn3c2=O)cc1	14.01
O=C(CCc1nnc2c(N3CCCCC3)nc3ccccc3n12)NCc1ccc(Cl)cc1	14.26
O=C(NCc1ccccc1)c1ccc2nn(CC(=O)N3CCN(c4ccccc4F)CC3)c(=O)n2c1	7.35
O=C(Cn1nc2c(Oc3ccccc3)nccn2c1=O)Nc1ccccc1C(F)(F)F	6.19
COc1ccccc1-n1ccn2c(SCC(=O)Nc3ccc(C)c(F)c3)nnc2c1=O	8.02
CCOc1ccc(-n2ccn3c(SCC(=O)c4ccc(OC)c(OC)c4)nnc3c2=O)cc1	7.92
COc1cc(OC)c(NC(=O)Cn2nc3c(Sc4ccc(C)cc4C)nccn3c2=O)cc1Cl	6.06
CC1CC(C)CN(c2nccn3c(=O)n(CC(=O)Nc4cccc(C(F)(F)F)c4)nc23)C1 (stereo not given)	12.34
CCc1ccc(N(Cc2ccccc2F)S(=O)(=O)c2cccn3c(CC)nnc23)cc1	6.04
O=C(Cn1nc2c(N3CCOCC3)nccn2c1=O)NCc1ccccc1Cl	10.56
